Holding throughout (design): scale not given: direction of the effect not stated beside the values
For test [1], the target named is Protein translocase subunit SecA (Escherichia coli (strain K12)) (UniProt P10408). The test is described as follows: Assay to Identify E. coli SecA ATPase Inhibitors. In kind it is functional. The settings on record: 30 µM.
Test [2] has as its target T1, Ubiquitin-activating enzyme e1, putative (Leishmania donovani (strain BPK282A1)) (UniProt E9BSI1).
T1 sequence (whole entry): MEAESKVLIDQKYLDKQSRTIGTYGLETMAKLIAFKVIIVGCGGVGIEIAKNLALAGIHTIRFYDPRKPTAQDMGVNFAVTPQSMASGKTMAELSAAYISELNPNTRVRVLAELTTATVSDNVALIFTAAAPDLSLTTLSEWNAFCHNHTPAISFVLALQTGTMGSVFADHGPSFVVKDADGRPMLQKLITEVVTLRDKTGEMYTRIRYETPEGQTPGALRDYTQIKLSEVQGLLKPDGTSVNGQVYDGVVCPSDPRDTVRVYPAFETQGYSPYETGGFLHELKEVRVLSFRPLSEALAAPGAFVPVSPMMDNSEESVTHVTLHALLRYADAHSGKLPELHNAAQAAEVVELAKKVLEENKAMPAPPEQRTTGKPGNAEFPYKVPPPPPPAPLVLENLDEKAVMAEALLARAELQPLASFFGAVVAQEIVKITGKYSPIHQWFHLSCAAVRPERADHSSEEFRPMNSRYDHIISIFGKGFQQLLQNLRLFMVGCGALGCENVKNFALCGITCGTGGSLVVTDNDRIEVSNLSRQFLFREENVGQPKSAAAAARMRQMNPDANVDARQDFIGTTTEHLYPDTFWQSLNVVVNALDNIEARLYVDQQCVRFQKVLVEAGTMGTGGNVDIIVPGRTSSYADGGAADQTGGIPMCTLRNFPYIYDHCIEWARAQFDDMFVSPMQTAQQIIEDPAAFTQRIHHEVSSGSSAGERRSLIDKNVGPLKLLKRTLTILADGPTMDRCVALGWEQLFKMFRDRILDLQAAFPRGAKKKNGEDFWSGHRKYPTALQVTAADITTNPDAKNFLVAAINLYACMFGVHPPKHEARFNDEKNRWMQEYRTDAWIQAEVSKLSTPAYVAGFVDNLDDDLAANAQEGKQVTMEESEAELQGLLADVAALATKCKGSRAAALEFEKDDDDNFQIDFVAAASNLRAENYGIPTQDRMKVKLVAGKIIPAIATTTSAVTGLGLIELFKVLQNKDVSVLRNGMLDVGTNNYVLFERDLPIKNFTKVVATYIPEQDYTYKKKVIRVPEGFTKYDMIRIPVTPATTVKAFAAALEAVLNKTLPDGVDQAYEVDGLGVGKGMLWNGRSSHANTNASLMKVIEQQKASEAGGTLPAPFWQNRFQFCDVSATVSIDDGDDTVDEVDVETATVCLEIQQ
The test is described as follows: Leishmania donovani Ubiquitin Activating Enzyme (LdE1). In kind it is functional. The settings on record: 30 µM.

Test [3] has as its target AMP-activated protein kinase, AMPK (Homo sapiens) (UniProt P54646+O43741+P54619+Q9UGJ0+Q9Y478+Q13131+Q9UGI9). The test is described as follows: AMP-dependent Kinase enzyme assay. An in vitro enzyme assay that detects ADP turnover that is directly proportional to AMPK activity. This uses naive AMPK that is activated during the assay with MK-8722. In kind it is functional. The note with it: 30 µM.

In test [4] the target is Sialic acid-binding Ig-like lectin 9 (Homo sapiens) (UniProt Q9Y336). The test is described as follows: Hs-Siglec9 ALPHAscreen SOP 20170721. The settings on record: 10 µM. For orientation: In Alpha technology, singlet oxygen from a donor bead excites a nearby acceptor bead.
Another test concerns Trypanosoma cruzi. Description: Trypanosoma cruzi phosphomannomutase and mannose-1-phosphate guanylyltransferase assay. The settings on record: 10 µM. In kind it is functional.
For test [5], the target named is T2, Arginase-2, mitochondrial (Homo sapiens) (UniProt P78540).
T2 sequence (whole entry): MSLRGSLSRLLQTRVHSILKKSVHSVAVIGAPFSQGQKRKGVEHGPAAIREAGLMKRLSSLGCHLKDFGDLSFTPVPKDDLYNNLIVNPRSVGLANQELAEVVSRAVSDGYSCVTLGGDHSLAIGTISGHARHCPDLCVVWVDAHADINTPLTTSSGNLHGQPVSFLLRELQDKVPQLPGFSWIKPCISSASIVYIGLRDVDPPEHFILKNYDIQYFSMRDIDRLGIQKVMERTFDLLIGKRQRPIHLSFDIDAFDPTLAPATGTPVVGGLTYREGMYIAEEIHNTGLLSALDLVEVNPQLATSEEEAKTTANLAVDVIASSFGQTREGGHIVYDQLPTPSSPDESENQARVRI
Description: in vitro enzyme assay to detect the production of urea directly proportional to the activity of Arginase II. Also: in the data most compounds retested in dose-response had high values. The settings on record: 33.3 µM. In kind it is functional.

In test [6] the target is T3, Proteasome subunit beta (Trypanosoma cruzi) (UniProt O96673).
T3 sequence (whole entry): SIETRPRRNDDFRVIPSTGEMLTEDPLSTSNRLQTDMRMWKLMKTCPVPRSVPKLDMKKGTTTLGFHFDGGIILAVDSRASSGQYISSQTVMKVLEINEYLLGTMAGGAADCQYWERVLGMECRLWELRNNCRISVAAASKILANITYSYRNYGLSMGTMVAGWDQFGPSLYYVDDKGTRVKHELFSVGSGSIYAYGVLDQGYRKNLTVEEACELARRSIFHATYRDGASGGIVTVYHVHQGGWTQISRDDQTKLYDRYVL
Description: Trypanosoma cruzi proteasome chymotrypsin-like activity (TcProtChymo) assay. Also: in the data most compounds retested in dose-response had high values. In kind it is functional. The note with it: 9.37 µM.

The species named for the next test is Homo sapiens. The test is described as follows: To identify inhibition of the IFN signalling (Jak-Stat) pathway via expression of an eGFP reporter gene under the control of an IFN-stimulated response element (ISRE) containing MxA promoter. In kind it is functional. The settings on record: 30 µM. For orientation: Reporter assays use an easily measured gene product as a stand-in for the process of interest.

Test [7] addresses T4, Tyrosyl-tRNA synthetase, putative (Trypanosoma cruzi (strain CL Brener)) (UniProt Q4DSP6).
T4 sequence (whole entry): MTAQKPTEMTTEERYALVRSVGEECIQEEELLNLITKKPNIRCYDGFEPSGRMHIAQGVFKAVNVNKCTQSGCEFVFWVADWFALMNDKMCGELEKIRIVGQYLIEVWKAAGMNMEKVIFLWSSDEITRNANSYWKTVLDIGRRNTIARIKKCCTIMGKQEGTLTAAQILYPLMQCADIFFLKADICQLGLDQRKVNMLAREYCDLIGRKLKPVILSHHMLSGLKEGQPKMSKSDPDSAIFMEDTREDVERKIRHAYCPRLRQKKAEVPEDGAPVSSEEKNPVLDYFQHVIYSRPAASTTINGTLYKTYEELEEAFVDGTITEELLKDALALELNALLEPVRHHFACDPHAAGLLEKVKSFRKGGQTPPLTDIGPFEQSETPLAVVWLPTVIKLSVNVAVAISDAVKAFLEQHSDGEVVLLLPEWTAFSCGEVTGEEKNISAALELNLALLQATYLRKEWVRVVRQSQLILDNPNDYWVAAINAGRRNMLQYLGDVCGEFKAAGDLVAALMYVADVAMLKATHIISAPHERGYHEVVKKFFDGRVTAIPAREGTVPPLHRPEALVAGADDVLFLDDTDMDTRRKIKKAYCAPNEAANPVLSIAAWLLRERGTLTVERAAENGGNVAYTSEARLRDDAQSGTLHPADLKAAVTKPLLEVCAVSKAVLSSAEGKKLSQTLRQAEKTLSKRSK
Description: Trypanosoma cruzi tyrosyl tRNA synthetase (TcYRS) _High Tyrosine SOP. Also: in the data most compounds retested in dose-response had high values. In kind it is functional. The note with it: 30 µM.

Test [8] addresses T4, Tyrosyl-tRNA synthetase, putative (Trypanosoma cruzi (strain CL Brener)). The test is described as follows: Trypanosoma cruzi tyrosyl tRNA synthetase (TcYRS) SOP. In kind it is functional. The note with it: 30 µM.
In test [9] the target is Chromo domain-containing protein 1 (Saccharomyces cerevisiae (strain ATCC 204508 / S288c) (Baker's yeast)) (UniProt P32657). The test is described as follows: ScCHD-1 Enzyme Inhibition Assay. Also: in the data most compounds retested in dose-response had high values. In kind it is functional. The note with it: 30 µM.

For some of these results: Results with a measured potency or affinity are listed apart.

Chromo domain-containing protein 1 (Saccharomyces cerevisiae (strain ATCC 204508 / S288c) (Baker's yeast)), sequence (P32657 whole entry, the tested form may be a part): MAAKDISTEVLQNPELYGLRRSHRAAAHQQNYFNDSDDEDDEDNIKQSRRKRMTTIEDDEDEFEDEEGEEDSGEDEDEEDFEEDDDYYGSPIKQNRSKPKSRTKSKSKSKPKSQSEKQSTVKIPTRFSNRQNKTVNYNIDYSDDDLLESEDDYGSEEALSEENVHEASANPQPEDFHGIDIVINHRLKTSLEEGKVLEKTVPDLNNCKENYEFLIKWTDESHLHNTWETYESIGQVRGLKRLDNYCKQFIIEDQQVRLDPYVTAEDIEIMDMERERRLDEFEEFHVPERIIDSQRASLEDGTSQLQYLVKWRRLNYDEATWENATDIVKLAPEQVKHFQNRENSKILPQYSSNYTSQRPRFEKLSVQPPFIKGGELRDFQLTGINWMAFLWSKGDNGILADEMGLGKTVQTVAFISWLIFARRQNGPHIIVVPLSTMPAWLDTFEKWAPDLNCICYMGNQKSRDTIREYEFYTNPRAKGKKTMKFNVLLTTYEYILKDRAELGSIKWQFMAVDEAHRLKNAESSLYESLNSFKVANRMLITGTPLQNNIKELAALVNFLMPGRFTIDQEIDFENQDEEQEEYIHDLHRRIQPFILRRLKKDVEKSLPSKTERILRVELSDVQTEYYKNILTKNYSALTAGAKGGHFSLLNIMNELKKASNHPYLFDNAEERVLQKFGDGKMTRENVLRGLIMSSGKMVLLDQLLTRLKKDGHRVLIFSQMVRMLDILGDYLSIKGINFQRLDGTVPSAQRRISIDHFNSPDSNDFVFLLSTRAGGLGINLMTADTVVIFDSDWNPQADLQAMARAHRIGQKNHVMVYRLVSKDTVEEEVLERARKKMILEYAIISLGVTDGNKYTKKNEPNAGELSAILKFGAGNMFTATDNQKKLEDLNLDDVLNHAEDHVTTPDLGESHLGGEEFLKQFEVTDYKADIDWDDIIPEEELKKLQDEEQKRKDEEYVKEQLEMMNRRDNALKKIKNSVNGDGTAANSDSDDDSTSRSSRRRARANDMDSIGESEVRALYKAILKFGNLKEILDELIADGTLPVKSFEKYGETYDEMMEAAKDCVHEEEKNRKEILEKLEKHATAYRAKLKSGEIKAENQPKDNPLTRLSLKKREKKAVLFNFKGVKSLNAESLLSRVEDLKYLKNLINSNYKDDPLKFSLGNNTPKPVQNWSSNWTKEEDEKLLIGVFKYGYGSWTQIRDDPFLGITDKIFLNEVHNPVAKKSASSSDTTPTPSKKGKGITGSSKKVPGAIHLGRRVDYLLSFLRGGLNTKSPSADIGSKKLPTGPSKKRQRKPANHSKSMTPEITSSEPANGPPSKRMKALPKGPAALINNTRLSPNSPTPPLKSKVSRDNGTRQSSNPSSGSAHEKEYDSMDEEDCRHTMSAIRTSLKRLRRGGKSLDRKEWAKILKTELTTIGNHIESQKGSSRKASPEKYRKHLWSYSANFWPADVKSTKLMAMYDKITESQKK
Sialic acid-binding Ig-like lectin 9 (Homo sapiens), sequence (Q9Y336 whole entry): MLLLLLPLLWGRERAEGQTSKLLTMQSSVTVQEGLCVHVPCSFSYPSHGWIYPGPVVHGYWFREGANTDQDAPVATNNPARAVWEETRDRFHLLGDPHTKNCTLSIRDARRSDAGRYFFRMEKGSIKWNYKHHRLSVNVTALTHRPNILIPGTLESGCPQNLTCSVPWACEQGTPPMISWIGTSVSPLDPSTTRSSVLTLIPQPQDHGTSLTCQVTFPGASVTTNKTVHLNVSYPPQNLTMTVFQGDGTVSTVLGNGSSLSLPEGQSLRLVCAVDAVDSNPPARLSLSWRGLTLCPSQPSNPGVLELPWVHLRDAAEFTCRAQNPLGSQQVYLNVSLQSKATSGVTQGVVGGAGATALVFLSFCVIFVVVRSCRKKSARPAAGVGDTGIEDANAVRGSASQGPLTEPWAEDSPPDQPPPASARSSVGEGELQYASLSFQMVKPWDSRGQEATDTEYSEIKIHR
Protein translocase subunit SecA (Escherichia coli (strain K12)), sequence (P10408 whole entry): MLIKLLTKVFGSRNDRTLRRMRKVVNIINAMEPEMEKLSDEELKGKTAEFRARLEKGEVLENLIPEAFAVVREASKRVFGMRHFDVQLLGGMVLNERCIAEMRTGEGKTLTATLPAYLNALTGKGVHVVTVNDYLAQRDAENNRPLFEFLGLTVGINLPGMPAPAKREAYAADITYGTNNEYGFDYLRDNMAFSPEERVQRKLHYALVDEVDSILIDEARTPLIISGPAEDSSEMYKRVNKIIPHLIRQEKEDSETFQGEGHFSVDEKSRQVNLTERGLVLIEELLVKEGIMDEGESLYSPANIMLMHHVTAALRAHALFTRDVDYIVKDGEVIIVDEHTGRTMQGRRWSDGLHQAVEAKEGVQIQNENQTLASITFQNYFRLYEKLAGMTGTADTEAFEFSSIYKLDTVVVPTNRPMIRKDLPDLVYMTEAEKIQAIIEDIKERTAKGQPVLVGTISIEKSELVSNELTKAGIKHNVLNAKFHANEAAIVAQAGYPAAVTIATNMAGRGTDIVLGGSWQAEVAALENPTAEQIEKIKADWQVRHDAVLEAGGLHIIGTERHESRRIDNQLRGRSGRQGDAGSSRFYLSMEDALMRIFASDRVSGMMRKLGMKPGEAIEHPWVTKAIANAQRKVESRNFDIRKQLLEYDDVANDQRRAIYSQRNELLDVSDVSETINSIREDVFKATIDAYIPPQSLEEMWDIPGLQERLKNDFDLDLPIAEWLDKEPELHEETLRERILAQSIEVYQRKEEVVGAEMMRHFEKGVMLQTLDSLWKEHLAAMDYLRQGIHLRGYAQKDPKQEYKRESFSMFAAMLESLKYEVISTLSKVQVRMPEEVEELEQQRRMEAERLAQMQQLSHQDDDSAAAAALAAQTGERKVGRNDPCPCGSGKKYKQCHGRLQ

On to `CC(C)Oc1ncccc1CNC(=O)N1CCC1c1ccccc1` (stereo not drawn), for which the Percent Effect in test [1] was -7.94%; in test [2], 13.2%; in test [3] it was -8.45%; in test [4], 2.16%; in the test on Trypanosoma cruzi it was 11.3%; in test [5], -0.766%. The Percent Effect was 9.69% in [6]; 23.3% in the test listed under Homo sapiens; 7.35% in test [7]; 17.1% in test [8]; -12% in test [9].
Regarding `CCC1c2cccn2CCN1C(=O)c1ccc2nonc2c1` (stereo not drawn), the Percent Effect in test [1] was -6.68%; in test [2], -1.39%; in test [3], -3.32%; in test [4], -10.2%; in the test with Trypanosoma cruzi it was -3.79%; in test [5], 0%. Also, the Percent Effect in [6] was 11.6%; in the test filed under Homo sapiens it was -4.01%; in test [7], 3.16%; in [8], -2.56%; in test [9], 2.02%.
`CC(C)(CNC(=O)CCOc1cccc(F)c1)C(N)=O`: the Percent Effect in test [1] was -1.29%; in test [2], 7.89%; in [3], 1.89%; in [4] it was 3.39%; with Trypanosoma cruzi, -7.14%; in [5] it was 3.06%. The Percent Effect was 10.5% in test [6]; 12% in the test listed under Homo sapiens; 5.39% in [7]; 12.2% in test [8]; -1.57% in [9].
`Cc1ccn(-c2ccc(C(=O)N3CCCC(n4ccnc4)C3)cc2)n1` (stereo not drawn): the Percent Effect is 1.74% in [1]; -2.53% in test [2]; 4.22% in test [3]; -1.83% in test [4]; 1.6% in the test on Trypanosoma cruzi; 2.66% in [5]. Moreover, the Percent Effect was -2.21% in test [6]; 1.73% in the test listed under Homo sapiens; 4.43% in test [7]; -3.8% in test [8]; -1.63% in test [9].
`Cc1nc(C)c(C(=O)NCCNC(=O)Cc2cccc(F)c2)s1`: the Percent Effect in test [1] was -3.25%; in [2], 16.2%; in test [3], -2.81%; in test [4], 1.34%; in the test on Trypanosoma cruzi, 0.464%; in [5] it was 0.924%. The Percent Effect is 17.8% in test [6]; 17.9% in the test listed under Homo sapiens; 9.9% in [7]; 18.3% in [8]; -4.49% in [9].
On to `Cc1cc(N2CCCN(C(=O)Cc3csc(C)n3)CC2)ccn1`, for which the Percent Effect is 0.872% in [1]; 5.41% in test [2]; 0.202% in test [3]; -1.96% in test [4]; -2.7% with Trypanosoma cruzi; 4.76% in test [5]. The Percent Effect in test [6] is 20.2%; in the test listed under Homo sapiens it was 9.24%; in test [7] it was 2.65%; in test [8] it was 9.76%; in test [9], -3.36%.
For `O=C(C1CCCC1)N1CCN(Cc2nc(-c3ccco3)no2)CC1`, the Percent Effect in [1] is -5.54%; in test [2], 13.5%; in [3], -5.37%; in test [4], 16%; in the test with Trypanosoma cruzi, 3.99%; in test [5] it was -1.29%. In addition, the Percent Effect in test [6] is 3.23%; in the test filed under Homo sapiens, 19.1%; in test [7] it was 4.95%; in [8], 15.8%; in test [9], -4.84%.
Regarding `CCOC(=O)CCNC(=O)N1CCN(c2nc3ccccc3n2C)CC1`, the Percent Effect is -1.65% in [1]; 10.4% in [2]; 1.91% in test [3]; 4.46% in test [4]; -5.42% in the test with Trypanosoma cruzi; -266% in test [5]. Besides, the Percent Effect in test [6] was 12.2%; in the test listed under Homo sapiens, -4.19%; in test [7], 2.12%; in test [8], 16.7%; in test [9], -7.17%.
